Laboratory results as given in PubChem BioAssay AID624330 (Southern Research Specialized Biocontainment Screening …, 2012).
In all, about 340,000 compounds went through this assay and about 2,100 (0.62%) were called active.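 The calls were made as follows: active = first-screen hits whose inhibition reached a set limit at any dose in the follow-up dose series; inconclusive = inhibition above the set first-screen limit but never retested; inactive = the rest.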 These entries were drawn from the full list. Results with a measured potency or affinity are listed apart.

Target: Rac GTPase-activating protein 1 (Homo sapiens) (UniProt Q9H0H5)
Experiment: MgcRacGAP GTPase-activating activity inhibitors, confirmation, biochemical, ADP Hunter fluorescence, primary and confirmatory (AID 624330);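 also: fluorescence reports GDP produced by GAP-driven GTP hydrolysis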
Conditions: MgcRacGAP-stimulated Rac1 GTP hydrolysis, at 30 µM, stronger effect = higher value, GST-tagged Rac1 F28L mutant substrate

Rac GTPase-activating protein 1 (Homo sapiens), sequence (Q9H0H5 whole entry, looked up): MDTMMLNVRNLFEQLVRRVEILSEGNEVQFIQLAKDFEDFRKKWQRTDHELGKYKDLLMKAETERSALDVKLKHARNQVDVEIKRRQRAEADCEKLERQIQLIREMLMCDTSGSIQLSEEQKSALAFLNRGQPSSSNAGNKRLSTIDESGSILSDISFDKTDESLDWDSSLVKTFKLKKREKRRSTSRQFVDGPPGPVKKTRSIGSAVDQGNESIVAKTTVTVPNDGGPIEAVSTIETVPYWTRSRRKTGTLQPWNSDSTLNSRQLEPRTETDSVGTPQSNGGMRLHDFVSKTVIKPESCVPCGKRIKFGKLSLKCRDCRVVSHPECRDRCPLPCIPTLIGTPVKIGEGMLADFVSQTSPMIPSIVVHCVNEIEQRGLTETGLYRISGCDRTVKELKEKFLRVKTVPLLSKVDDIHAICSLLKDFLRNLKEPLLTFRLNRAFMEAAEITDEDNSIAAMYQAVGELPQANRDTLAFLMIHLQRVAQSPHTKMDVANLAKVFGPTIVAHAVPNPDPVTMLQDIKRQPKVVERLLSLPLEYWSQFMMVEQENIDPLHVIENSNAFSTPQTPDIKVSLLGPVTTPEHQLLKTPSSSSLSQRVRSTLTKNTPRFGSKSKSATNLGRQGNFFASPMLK

inhibition, inactive:
CCCC(C)NC(=O)CN1C(=O)c2cccc3cccc1c23 (stereo not drawn) 7.54%
COc1ccc(CN(C)Cc2ccccc2)c(OC)c1OC 4.85%
Cc1cccc(CN(C)CCc2ccccn2)c1 9.5%
CN(CCc1ccccn1)Cc1ccc(Cl)c(Cl)c1 27.1%
CCc1ccc(CN(C)CCc2ccccn2)cc1 13.2%
CN(CCc1ccccn1)Cc1ccc(Cl)cc1Cl 19.1%
COc1ccc(CCN(C)Cc2ccc(OC)c(OCc3ccccc3)c2)cc1OC 18.3%
Cc1ccc(CN(C)CCc2ccccn2)cc1 13%
CN(CCc1ccccn1)Cc1ccc(Cl)cc1 24%
CC(C)=CCCC(C)=CCN1C(=O)CN(C)C1=O 4.98%
CC(=O)c1cccc(NC(=O)C(C)OC(=O)CCC2CCCCC2)c1 (stereo not drawn) 1.73%
O=[N+]([O-])c1cccc(/C=N/n2cnnc2)c1O 4.49%
Cc1onc(-c2ccccc2Cl)c1C(=O)NCCCN1CCOCC1 12%
NS(=O)(=O)c1ccc(N/N=C/c2cn(-c3ccccc3)nc2-c2cccs2)cc1 2.12%
CCN(CCCCCCN)c1ccc2c(=O)[nH][nH]c(=O)c2c1 3.58%
Cc1ccc(-n2ncc3c(NNC(=O)c4ccco4)ncnc32)c(C)c1 7.64%
CCc1ccc(C2=NN(CCC(=O)NCC3CCCO3)C(=O)CC2)cc1 (stereo not drawn) 11.8%
CCNC(=S)N(CCc1c(C)[nH]c2ccc(OC)cc12)Cc1cccnc1 12.7%
O=C(NC1CCCCC1)c1sc(=S)n2c1[nH]c(=O)c1ccccc12 10.6%
O=C(NCc1ccccc1)c1ccc2c(=O)[nH]c3c(C(=O)NCC4CCCO4)sc(=S)n3c2c1 (stereo not drawn) 16.2%
Cc1ccccc1Cn1nc(C)c(NC(=O)c2cc(CC(C)C)on2)c1C 9.15%
COc1ccc(NC(=O)c2c(NC(=O)CNCc3ccco3)sc3c2CCC3)cc1 15.6%
COC(=O)c1c(NC(=O)c2ccco2)sc2c1CCC2 15.8%
CC(Sc1nncn1C)C(=O)Nc1nnc(C(C)C)s1 (stereo not drawn) -0.22%
CC(=O)CSc1nnc(NC(=O)CCc2ccccc2)s1 2.89%
CCNC(=S)NNC(=O)c1cc(Br)cs1 11.2%
CCCCn1c(N)c(N(Cc2ccccc2OC)C(=O)C(C)Oc2ccc(F)cc2)c(=O)[nH]c1=O (stereo not drawn) 6.07%
C=CCSc1nnc(NC(=O)CSc2nc(CCC)cc(=O)[nH]2)s1 12.2%
COc1cc(NC(=O)CN2C(=O)NC(C)(CCC(C)C)C2=O)cc(OC)c1 (stereo not drawn) -1.63%
COC(=O)c1[nH]c2ccccc2c1NC(=O)c1c(F)cccc1F -14.4%
CCOC(=O)Nc1c(C(=O)OC)[nH]c2cc(OC)ccc12 8.73%
CCOC(=O)c1[nH]c2ccccc2c1NC(=O)CC -0.8%
COC(=O)c1[nH]c2cc(OC)c(OC)cc2c1NC(=O)c1cccc(OC)c1 10.8%
C=CCOC(=O)Nc1c(C(=O)OC)[nH]c2ccccc12 13.1%
C=CCOC(=O)Nc1c(C(=O)OC)[nH]c2ccc(Cl)cc12 0.34%
COC(=O)c1[nH]c2ccc(C)cc2c1NC(=O)Oc1ccccc1 84.7%
CCOC(=O)c1[nH]c2ccccc2c1NC(C)=O 2.46%
N#Cc1c(/N=C/c2cc(Br)cs2)sc2c1CCC2 14.5%
NC(=O)C[C@@H]1NC(=O)[C@H](CCC(=O)O)NC(=O)c2cc([N+](=O)[O-])cc(I)c2OCC[C@@H](C(N)=O)NC1=O 6.13%
CC1CCN(C(=O)CSc2nnc(-c3cccnc3)o2)CC1 7.43%
Cc1cc(C)nc(NC(=NCCc2c[nH]c3ccccc23)NC(=O)Nc2cccc([N+](=O)[O-])c2)n1 8.14%
Cc1ccc(-c2[nH]ncc2/C=C(\C#N)C(=O)NC2CCCCC2)cc1 6.42%
Cc1cc(C)c(C(=O)N2CCCC(C(=O)c3cc(F)ccc3F)C2)o1 (stereo not drawn) 5.58%
CCOC(=O)c1[nH]c2ccc(F)cc2c1NC(=O)c1ccccc1C(=O)O 66%
CCOC(=O)c1[nH]c2ccc(OC)cc2c1NC(=O)c1cccc(OC)c1 5.01%
CCc1ccc(CN(C)C(=O)c2cc(COc3ccc(OC)cc3Cl)on2)nc1 10.7%
c1ccc2nc(-c3nccs3)ccc2c1 1.49%
Oc1ccc(-c2nccc(-c3cccs3)n2)cc1 9.71%
COc1cc(CCCN2CCNC[C@@H]2C(C)O)cc(OC)c1OC (stereo partly drawn) 3.02%
COc1ccc(N2CCN(C(=O)CCCn3c(=O)[nH]c4cc(Cl)ccc4c3=O)CC2)cc1 12.7%
Cc1nnc(SCc2ccc(Cl)c(Cl)c2)s1 5.65%
CCc1noc(C)c1C(=O)NNC(=O)c1ccc(Br)cc1 5.66%
CCOC(=O)/C(C#N)=C/c1ccc(OC)c(OC)c1 5.15%
N#C/C(=C\c1ccc2c(c1)OCCO2)C(=O)Nc1ccc(C(=O)O)cc1 8.32%
COCCNC(=O)/C(C#N)=C/c1ccc2c(c1)OCO2 0.46%
CCOC(=O)/C(C#N)=C\c1ccc(OC)c(OC)c1 8.76%
N#C/C(=C\c1cccc(O)c1)C(=O)Nc1ccc2c(c1)OCCO2 7.83%
COc1cc(/C=C(\C#N)C(=O)Nc2ccccn2)ccc1O 14.9%
Cc1cc(C)c(OCCOCCN(C)C)c(Br)c1 12.7%
CC(C)(C)[C@@H]1C=C(C(N)=O)O[C@H](OCCCCO)C1 4.43%
CN(C(=O)CN1C(=O)NC(C)(c2cccc(Br)c2)C1=O)C1CCCCC1 (stereo not drawn) 6.93%
COc1ccc2nc(SCCOC(=O)Nc3ccc(Cl)cc3)nc(C)c2c1 9.72%
CC1=C(C(=O)NC2CC(C)(C)Cc3c2cnn3-c2cccc(F)c2)OCCO1 (stereo not drawn) -2.86%
